In PubChem BioAssay (EPA / NIEHS):
Calls of active or inactive are those of the source. Rule for the calls: active = hit-call score of the fitted dose curve at least 0.9, where 1 is the maximum; inactive = score below 0.9.

Key:
Details in all cases: mRNA level, 48 h; actives raise or lower the signal
[1] = read-out: Peroxisomal acyl-coenzyme A oxidase 1 (ACOX1) gene, ACOX1 (gene 51); assay: LTEA_HepaRG_ACOX1: Life Technologies and Expression Analysis (LTEA) Assay for Peroxisomal acyl-coenzyme A oxidase 1 (ACOX1) gene using HepaRG (AID 2283467)
How it was run: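 HepaRG, 48 h chemical exposure, 8-pt half-log series from 100 uM top, 0.5% DMSO vehicle, duplicates. Readout: ACOX1 mRNA by Fluidigm qRT-PCR, housekeeping-normalized; bidirectional fit vs DMSO baseline.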

[2] = read-out: Alkaline Phosphatase, Placental (ALPP) gene, ALPP (gene 250); assay: LTEA_HepaRG_ALPP: Life Technologies and Expression Analysis (LTEA) Assay for Alkaline Phosphatase, Placental (ALPP) gene using HepaRG (AID 2283468)
How it was run: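 HepaRG cells plated 48 h, then exposed in duplicate for 48 h in serum-free induction medium to 8-point half-log series from 100 uM in 0.5% DMSO. ALPP mRNA by TaqMan qRT-PCR, normalized to ACTB/GAPDH/POLR2A; bidirectional fit versus DMSO.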

[3] = read-out: Bcl-2 (BAD) gene, BAD (gene 572); assay: LTEA_HepaRG_BAD: Life Technologies and Expression Analysis (LTEA) Assay for Bcl-2 (BAD) gene using HepaRG (AID 2283469)
How it was run: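 HepaRG, 48 h exposure, 8-pt half-log curve from 100 uM in 0.5% DMSO, duplicates. Readout: TaqMan qRT-PCR for BAD mRNA, housekeeping-normalised (ACTB/GAPDH/POLR2A); gain or loss fitted against DMSO baseline.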

[4] = read-out: Bcl-2 (BAX) gene, BAX (gene 581); assay: LTEA_HepaRG_BAX: Life Technologies and Expression Analysis (LTEA) Assay for Bcl-2 (BAX) gene using HepaRG (AID 2283470)
How it was run: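 Cells were thawed, plated for 48 h, moved to serum-free induction medium and dosed for 48 h (highest concentration 100 uM, half-log steps, 0.5% DMSO). Total RNA was then analysed for BAX expression by qRT-PCR.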

[5] = read-out: adenosine kinase (ADK) gene, ADK (gene 132); assay: LTEA_HepaRG_ADK: Life Technologies and Expression Analysis (LTEA) Assay for adenosine kinase (ADK) gene using HepaRG (AID 2283471)
How it was run: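 Read-out is ADK transcript level measured by qRT-PCR and normalised to three housekeeping genes. Cells are human HepaRG, dosed for 48 h at up to 100 uM in 0.5% DMSO. Gain or loss of signal is fitted against DMSO controls.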

[6] = read-out: Alpha-fetoprotein (AFP) gene, AFP (gene 174); assay: LTEA_HepaRG_AFP: Life Technologies and Expression Analysis (LTEA) Assay for Alpha-fetoprotein (AFP) gene using HepaRG (AID 2283472)
How it was run: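 Chemicals were tested on differentiated HepaRG cells for 48 hours at eight concentrations up to 100 uM, with 0.5% DMSO as vehicle. AFP expression was then quantified by qRT-PCR and analyzed for gain or loss relative to DMSO.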

BCL2L11 (gene 10018) = assay: LTEA_HepaRG_BCL2L11: Life Technologies and Expression Analysis (LTEA) Assay for Bcl-2 (BCL2L11) gene using HepaRG (AID 2283473)
How it was run: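 Differentiated human HepaRG cells were exposed 48 h in serum-free induction medium to eight half-log concentrations up to 100 uM in 0.5% DMSO, in duplicate. BCL2L11 mRNA was quantified by TaqMan qRT-PCR, normalized to ACTB, GAPDH and POLR2A; induction or repression fitted versus DMSO.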

[7] = read-out: Apolipoprotein A-V (APOA5) gene, APOA5 (gene 116519); assay: LTEA_HepaRG_APOA5: Life Technologies and Expression Analysis (LTEA) Assay for Apolipoprotein A-V (APOA5) gene using HepaRG (AID 2283474)
How it was run: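 Differentiated HepaRG cells in serum-free induction medium, exposed 48 h in duplicate to eight half-log concentrations topping at 100 uM (0.5% DMSO). APOA5 mRNA by Fluidigm TaqMan qRT-PCR, normalized to ACTB, GAPDH and POLR2A; bidirectional fit versus DMSO.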

[8] = read-out: Apoptosis regulator Bcl-2 (Homo sapiens) (UniProt P10415); assay: LTEA_HepaRG_BCL2: Life Technologies and Expression Analysis (LTEA) Assay for Bcl-2 gene using HepaRG (AID 2283475)
How it was run: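 Plated human HepaRG cells are exposed to test chemicals for 48 h across eight concentrations from 100 uM downward in half-log steps (0.5% DMSO). BCL2 expression is then measured by qRT-PCR with housekeeping normalisation and fitted bidirectionally against vehicle.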

Caspase-3 (Homo sapiens) = Caspase-3 (Homo sapiens) (UniProt P42574); assay: LTEA_HepaRG_CASP3: Life Technologies and Expression Analysis (LTEA) Assay for cysteine-aspartic acid protease (CASP3) using HepaRG (AID 2283477)
Caspase-3 (Homo sapiens), sequence (P42574 whole entry, looked up): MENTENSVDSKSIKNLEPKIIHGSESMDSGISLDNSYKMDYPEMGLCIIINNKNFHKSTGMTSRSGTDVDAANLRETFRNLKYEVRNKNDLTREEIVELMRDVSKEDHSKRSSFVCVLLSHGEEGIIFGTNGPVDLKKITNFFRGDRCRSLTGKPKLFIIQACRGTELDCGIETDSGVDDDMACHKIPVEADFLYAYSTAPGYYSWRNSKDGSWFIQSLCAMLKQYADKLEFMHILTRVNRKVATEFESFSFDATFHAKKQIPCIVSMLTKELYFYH
How it was run: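 Differentiated HepaRG cells, plated 48 h, were treated in duplicate in serum-free induction medium for 48 h with eight half-log concentrations up to 100 uM in 0.5% DMSO. CASP3 mRNA measured by qRT-PCR, normalized to ACTB, GAPDH, POLR2A.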

[9] = read-out: Cytochrome P450 (CYP24A1), CYP24A1 (gene 1591); assay: LTEA_HepaRG_CYP24A1: Life Technologies and Expression Analysis (LTEA) Assay for Cytochrome P450 (CYP24A1) using HepaRG (AID 2283478)
How it was run: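 HepaRG cells plated 48 h, then exposed in duplicate in serum-free induction medium for 48 h to 8-point half-log series from 100 uM in 0.5% DMSO. CYP24A1 mRNA by Fluidigm qRT-PCR, normalized to ACTB, GAPDH, POLR2A; bidirectional fit versus DMSO.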

[10] = read-out: Cytochrome P450 (CYP1A2), CYP1A2 (gene 1544); assay: LTEA_HepaRG_CYP1A2: Life Technologies and Expression Analysis (LTEA) Assay for Cytochrome P450 (CYP1A2) using HepaRG (AID 2283479)
How it was run: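 Differentiated human HepaRG cells in serum-free induction medium exposed 48 hours in duplicate to 8 half-log concentrations from 100 uM, 0.5% DMSO. CYP1A2 mRNA quantified by qRT-PCR, normalized to ACTB, GAPDH and POLR2A; bidirectional fitting versus DMSO.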

[11] = read-out: cysteine-aspartic acid protease (CASP8), CASP8 (gene 841); assay: LTEA_HepaRG_CASP8: Life Technologies and Expression Analysis (LTEA) Assay for cysteine-aspartic acid protease (CASP8) using HepaRG (AID 2283480)
How it was run: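 qRT-PCR readout of CASP8 mRNA, normalized to three housekeeping genes, after 48 h chemical exposure of HepaRG cells; 8-point half-log series, top 100 uM, 0.5% DMSO vehicle. Bidirectional curve fitting against DMSO baseline.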

[12] = read-out: Cytochrome P450 (CYP2B6), CYP2B6 (gene 1555); assay: LTEA_HepaRG_CYP2B6: Life Technologies and Expression Analysis (LTEA) Assay for Cytochrome P450 (CYP2B6) using HepaRG (AID 2283481)
How it was run: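 Differentiated human HepaRG cells in serum-free induction medium, dosed in duplicate for 48 h over 8 half-log concentrations topping at 100 uM (0.5% DMSO). CYP2B6 mRNA measured by TaqMan qRT-PCR, normalized to ACTB, GAPDH, POLR2A; bidirectional fit versus DMSO.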

[13] = read-out: Cytochrome P450 2C19 (Homo sapiens) (UniProt P33261); assay: LTEA_HepaRG_CYP2C19: Life Technologies and Expression Analysis (LTEA) Assay for CYP2C19 using HepaRG (AID 2283482)
How it was run: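 Differentiated HepaRG cells in serum-free induction medium exposed 48 h in duplicate, 8 concentrations from 100 uM by half-log steps in 0.5% DMSO. CYP2C19 mRNA measured by TaqMan qRT-PCR, normalized to ACTB, GAPDH, POLR2A. Bidirectional fit versus DMSO.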

CYP2C8 (gene 1558) = assay: LTEA_HepaRG_CYP2C8: Life Technologies and Expression Analysis (LTEA) Assay for CYP2C8 using HepaRG (AID 2283483)
How it was run: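 HepaRG (human liver line), 48 h chemical exposure, 8-pt half-log series from 100 uM, 0.5% DMSO vehicle. Readout: CYP2C8 transcript by qRT-PCR, housekeeping-normalized. Bidirectional fit vs DMSO baseline.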

CYP2C9 (gene 1559) = assay: LTEA_HepaRG_CYP2C9: Life Technologies and Expression Analysis (LTEA) Assay for CYP2C9 using HepaRG (AID 2283484)
How it was run: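 HepaRG, 48 h dosing, 8-pt half-log series, top 100 uM, 0.5% DMSO vehicle. Read-out: CYP2C9 transcript by TaqMan qRT-PCR, housekeeping-normalized (ACTB/GAPDH/POLR2A). Gain or loss fitted vs DMSO baseline.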

CYP2E1 (gene 1571) = assay: LTEA_HepaRG_CYP2E1: Life Technologies and Expression Analysis (LTEA) Assay for CYP2E1 using HepaRG (AID 2283485)
How it was run: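 Readout is qRT-PCR of CYP2E1 mRNA, normalized to three housekeeping genes and fitted bidirectionally against 0.5% DMSO. HepaRG cells were dosed 48 h at eight concentrations, highest 100 uM with half-log dilutions.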

CYP4A11 (gene 1579) = assay: LTEA_HepaRG_CYP4A11: Life Technologies and Expression Analysis (LTEA) Assay for CYP4A11 using HepaRG (AID 2283486)
How it was run: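 Differentiated HepaRG cells, 48 h after plating, exposed in duplicate for 48 h to 8 half-log concentrations up to 100 uM in 0.5% DMSO in serum-free induction medium. CYP4A11 mRNA measured by TaqMan qRT-PCR, normalized to ACTB, GAPDH and POLR2A.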

[14] = read-out: Bcl-2 (BID) gene, BID (gene 637); assay: LTEA_HepaRG_BID: Life Technologies and Expression Analysis (LTEA) Assay for Bcl-2 (BID) gene using HepaRG (AID 2283476)
How it was run: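 Cells are plated, cultured 48 h, switched to serum-free induction medium, then dosed 48 h (100 uM top, half-log steps, 0.5% DMSO). RNA is isolated and BID expression read by qRT-PCR.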

Measured: AC50

Cytochrome P450 2C19 (Homo sapiens), sequence (P33261 whole entry, looked up): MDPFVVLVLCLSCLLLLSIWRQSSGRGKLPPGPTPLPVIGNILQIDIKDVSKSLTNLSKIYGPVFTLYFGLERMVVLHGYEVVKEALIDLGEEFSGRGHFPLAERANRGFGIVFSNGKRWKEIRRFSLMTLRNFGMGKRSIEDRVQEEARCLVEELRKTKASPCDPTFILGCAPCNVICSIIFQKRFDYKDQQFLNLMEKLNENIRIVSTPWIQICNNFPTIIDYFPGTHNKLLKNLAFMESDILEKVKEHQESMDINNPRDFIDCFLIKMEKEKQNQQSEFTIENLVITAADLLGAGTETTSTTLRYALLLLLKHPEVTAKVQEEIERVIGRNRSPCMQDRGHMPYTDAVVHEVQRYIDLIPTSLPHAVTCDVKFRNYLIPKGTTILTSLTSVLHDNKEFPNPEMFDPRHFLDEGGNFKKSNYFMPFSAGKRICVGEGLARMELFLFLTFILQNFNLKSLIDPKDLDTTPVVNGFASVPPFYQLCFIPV
Apoptosis regulator Bcl-2 (Homo sapiens), sequence (P10415 whole entry, looked up): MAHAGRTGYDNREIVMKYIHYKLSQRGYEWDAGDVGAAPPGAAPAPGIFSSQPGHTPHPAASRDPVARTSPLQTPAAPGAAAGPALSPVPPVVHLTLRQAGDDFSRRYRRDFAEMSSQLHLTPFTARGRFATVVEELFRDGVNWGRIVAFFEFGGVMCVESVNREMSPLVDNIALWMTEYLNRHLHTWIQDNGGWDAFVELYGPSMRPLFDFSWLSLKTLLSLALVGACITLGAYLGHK

Cc1ccc(C)c(O)c1C
active: [10] 50000 nM
not listed: [14]
inactive: all other assays above

CCCCCCCC=O
active: [10] 50000 nM
not listed: [9] | [12]
inactive: all other assays above

O=c1[nH]cc(F)c(=O)[nH]1
active: [7] 70900 nM | [10] 51000 nM | CYP2E1 (gene 1571) 51000 nM | CYP4A11 (gene 1579) 51000 nM
not listed: [9]
inactive: all other assays above

CC(C)c1ccc(C(=O)N=C(N)N)cc1S(C)(=O)=O
inactive: [9] | CYP2C9 (gene 1559) | CYP2E1 (gene 1571)
active: [1] 7390 nM | [2] 590 nM | [3] 407 nM | [4] 7390 nM | [5] 418 nM | [6] 350 nM | BCL2L11 (gene 10018) 397 nM | [7] 302 nM | [8] 558 nM | Caspase-3 (Homo sapiens) 383 nM | [10] 452 nM | [11] 409 nM | [12] 464 nM | [13] 13100 nM | CYP2C8 (gene 1558) 578 nM | CYP4A11 (gene 1579) 297 nM
